Results on eight compounds are retold here after PubChem BioAssay (Tox21).

Each structure is given as a SMILES string. Values without a mark were called inactive. Records with an inconclusive call do not appear. Activity calls are given as the source filed them. Unless noted, calls follow the shape of the dose curve; as a rule, active = well fitted curve in the direction sought with a large enough effect in the repeat runs; inconclusive = weak or mixed curves; inactive = no such curve, though single readings can be large; an effect the other way counts as inactive or inconclusive.

Assay [1] in a line: qHTS assay to identify small molecule antagonists of the estrogen related receptor (ERR) signaling pathway from Tox21 library - cell viability counter screen (AID 1224834). Also: nearly all actives have a fitted effect of over 30% in size. The method in brief: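 Viability readout (CellTiter-Fluor fluorescence, 30 min at 37 C) multiplexed with the ERR assay; cells treated 17.5 h at 37 C with compounds delivered in DMSO.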
The target in assay [2] is Luciferin 4-monooxygenase (Photinus pyralis) (UniProt P08659). Nature of the assay: qHTS assay to identify small molecule inhibitors of firefly luciferase (AID 1224835). Also: nearly all actives have a fitted effect of over 25% in size. Also: potency is read from the fitted curve at half-maximal effect. Summed up: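 Quantitative HTS format; KM concentrations of both substrates. Purified P. pyralis FLuc activity quantified from luminescence images.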
Luciferin 4-monooxygenase (Photinus pyralis), sequence (P08659 whole entry, looked up): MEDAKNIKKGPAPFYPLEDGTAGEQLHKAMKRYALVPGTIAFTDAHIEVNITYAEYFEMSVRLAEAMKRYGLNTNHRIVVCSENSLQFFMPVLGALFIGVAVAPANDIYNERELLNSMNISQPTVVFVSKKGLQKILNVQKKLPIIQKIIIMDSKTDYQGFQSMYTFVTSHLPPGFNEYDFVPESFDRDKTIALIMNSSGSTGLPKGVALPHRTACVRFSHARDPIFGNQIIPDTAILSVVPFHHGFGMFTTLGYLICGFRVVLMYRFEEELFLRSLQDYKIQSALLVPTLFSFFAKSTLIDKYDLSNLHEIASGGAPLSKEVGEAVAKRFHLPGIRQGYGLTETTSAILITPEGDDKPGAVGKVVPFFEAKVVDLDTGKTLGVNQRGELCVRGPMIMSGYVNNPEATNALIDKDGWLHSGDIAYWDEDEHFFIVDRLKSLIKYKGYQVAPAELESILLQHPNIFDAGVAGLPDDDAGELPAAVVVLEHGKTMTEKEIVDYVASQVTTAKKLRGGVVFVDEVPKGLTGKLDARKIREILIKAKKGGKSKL
In general terms: qHTS replaces the single test concentration by a dilution series.

A short description of assay [3]: qHTS assay to identify small molecule agonists of the constitutive androstane receptor (CAR) signaling pathway - cell viability counter screen (AID 1224836). Also: series mostly up to about 92 µM; nearly all actives have a fitted effect of over 45% in size. Summed up: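 Multiplexed viability check: HepG2-CYP2B6-hCAR cells, 15-point compound dosing, 0.75 uM PK11195 final, 23 h at 37 C, CellTiter-Fluor fluorescence.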
Assay [4] in a line: qHTS assay to identify small molecule antagonists of the constitutive androstane receptor (CAR) signaling pathway - cell viability counter screen (AID 1224837). Also: series mostly up to about 92 µM; nearly all actives have a fitted effect of over 45% in size. Summed up: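 Fluorescence from CellTiter-Fluor served as the viability signal. Human hepatoma HepG2 cells stably bearing hCAR and CYP2B6-2.2kb received compound plus CITCO (50 nM final) for 23 hr.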
For assay [5], the target named is Nuclear receptor subfamily 1 group I member 3 (Homo sapiens) (UniProt Q14994). Description: qHTS assay to identify small molecule antagonists of the constitutive androstane receptor (CAR) signaling pathway (AID 1224838).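 Also: HepG2 cells stably expressing hCAR with CYP2B6 luciferase reporter stimulated by CITCO; nearly all actives have a fitted effect of over 40% in size.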 Summed up:
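Quantitative HTS in double-stable HepG2-CYP2B6-hCAR cells. After 4 h plating, cells get compound (15 concentrations) and CITCO at 50 nM final, incubate 24 h at 37 C, then ONE-Glo luminescence is read.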

For assay [6] the target is unchanged. Nature of the assay: qHTS assay to identify small molecule agonists of the constitutive androstane receptor (CAR) signaling pathway (AID 1224839). Also: nearly all actives have a fitted effect of over 15% in size. Also: potency is read from the fitted curve at half-maximal effect.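 As to activation: HepG2 cells stably carrying human CAR and a CYP2B6 luciferase reporter; series mostly up to about 92 µM.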 The method in brief:
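Using human hepatoma HepG2 cells engineered with hCAR and a CYP2B6-2.2kb reporter, 15-concentration compound series were incubated 24 h alongside PK11195 at 0.75 uM final, with luminescence quantified afterwards.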

Assay [7] can be described thus: qHTS assay to identify small molecule antagonists of the estrogen related receptor signaling pathway with the pleiotropic PPARgamma coactivator (PGC) from Tox21 10K library - cell viability counter screen (AID 1224840; active = well fitted cell-killing curve with a large enough effect in the repeat runs, not every such curve was filed as active; also: nearly all actives have a fitted effect of over 40% in size). The method in brief:
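Compounds in DMSO, alongside positive and negative controls, were pinned onto PGC/ERR cells (2,000 per well). Exposure lasted 17.5 hours at 37 C, followed by a 30-minute CellTiter-Fluor incubation and fluorescence reading.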

Assay [8] is described as follows: qHTS assay to identify small molecule antagonists of the estrogen related receptor signaling pathway with the pleiotropic PPARgamma coactivator (PGC) from Tox21 10K library (AID 1224841; call rule not given here; also: series mostly up to about 92 µM; actives are mostly falling curves and most rising ones were filed inactive; nearly all actives have a fitted effect of over 50% in size). The method in brief:
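Compound exposure ran 18 hours at 37 C in PGC/ERR cells (2,000/well) that had first rested 6 hours in a 37 C/5% CO2 incubator. Luciferase activity was then detected with One-Glo after a 30-minute room-temperature step.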

A short description of assay [9]: qHTS assay to identify small molecule agonists of the estrogen related receptor signaling pathway with the pleiotropic PPARgamma coactivator (PGC) from Tox21 10K library (AID 1224842). Also: nearly all actives have a fitted effect of over 15% in size. The method in brief: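 PGC/ERR reporter cells (NTP line) were seeded 2,000 per well, rested 6 h at 37 C/5% CO2, then pin-dosed with compounds in DMSO for 18 h at 37 C; luciferase read by One-Glo luminescence after 30 min at room temperature.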

Assay [10] in a line: qHTS assay to identify small molecule agonists of H2AX (AID 1224845; active = well fitted activation curve with a large enough effect in the signal ratio in the repeat runs, not every such curve was filed as active; the % refers to the signal ratio). Summed up:
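Wild-type CHO-K1 cells plated overnight, then exposed 3 hr at 37C to compounds at 15 concentrations (0.76% DMSO). Lysed, then HTRF anti-pH2AX(S139)-cryptate/anti-H2AX-d2 detection after 24 hr at room temperature; emissions 665 and 620 nm.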

Assay [11] can be described thus: qHTS assay to identify small molecule agonists of the hypoxia (HIF-1) signaling pathway (AID 1224846; active = well fitted activation curve with a large enough effect in the signal ratio in the repeat runs, not every such curve was filed as active; the % refers to the signal ratio). Summed up: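 Measured by blue/green FRET after loading CCF4-AM: beta-lactamase expressed from a hypoxia response element in ME-180 cells. Test agents were delivered in DMSO and left 17 hrs; cells had been plated 5 hrs earlier in low-serum (0.5% dialyzed FBS) medium.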

Assay [12] is described as follows: qHTS assay to identify small molecule agonists of H2AX - cell viability counter screen (AID 1224847; calls by dose curve; also: top concentration of the series differs between compounds; nearly all actives have a fitted effect of over 30% in size). Summed up: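 After overnight plating of 1000 CHO-K1 cells per well, a 15-concentration compound series was applied for 3 hr at 37C. Luminescence from CellTiter-Glo, read following 30 min at room temperature, reflected cell viability.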
A short description of assay [13]: qHTS assay to identify small molecule antagonists of the estrogen related receptor (ERR) signaling pathway from Tox21 library (AID 1224848). Also: nearly all actives have a fitted effect of over 50% in size. The method in brief: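 Cells: ERR line, 2,000/well; 6 h preincubation 37 C/5% CO2. Cpd in DMSO via pin tool; 18 h, 37 C. ONE-Glo, 30 min RT, luminescence.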
The nature of assay [14]: qHTS RealTime-Glo MT Cell Viability Assay in HepG2 cells - 24 hour (AID 1224867). Also: nearly all actives have a fitted effect of over 50% in size. The method in brief: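 Cell number in HepG2 cultures estimated from NanoLuc luminescence generated by metabolic reduction of a prosubstrate by living cells. The homogeneous, nonlytic format allowed repeated reads at 0, 8, 16, 24, 32 and 40 h of compound exposure.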
Assay [15] can be described thus: qHTS RealTime-Glo MT Cell Viability Assay in HEK293 cells - 32 hour (AID 1224868). Also: top concentration of the series differs between compounds; nearly all actives have a fitted effect of over 50% in size. The method in brief: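 Homogeneous bioluminescent viability format in HEK293 cells (600 cells/well). Following 5 h at 37 C/5% CO2, 23 nL compound was pintooled; the signal was measured repeatedly during 40 h incubation.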
Assay [16] in a line: A CellTox Green Cytotoxicity Assay to monitor cytotoxicity in HEK293 cells - 0 hour (AID 1224869). Also: nearly all actives have a fitted effect of over 50% in size. The method in brief: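 Each value comes from one timepoint of a single continuous run in which HEK293 cells with CellTox Green were exposed to compound for up to 40 h at 37 C, dye fluorescence rising with cell death.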
A short description of assay [17]: qHTS RealTime-Glo MT Cell Viability Assay in HepG2 cells - 40 hour (AID 1224870). Also: nearly all actives have a fitted effect of over 50% in size. The method in brief:
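HepG2 cells mixed with RealTime-Glo MT reagents (NanoLuc plus cell-permeant prosubstrate) were seeded at 600 cells/well, incubated 5 h at 37 C/5% CO2, then pinned with compounds in DMSO; nonlytic luminescence tracked viability during 40 h treatment.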

In assay [18] the target is Thyrotropin receptor (Homo sapiens) (UniProt P16473). Nature of the assay: qHTS assay to identify small molecule agonists of the thyroid stimulating hormone receptor (TSHR) signaling pathway (AID 1224843; calls by dose curve; also: nearly all actives have a fitted effect of over 45% in size). Summed up:
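TSHR-expressing HEK293 cells (800 per well) were exposed to compounds for 30 min at room temperature. cAMP was then detected by HTRF competition with cAMP-d2 and anti-cAMP cryptate, read after 1 h at room temperature. Fifteen concentrations, triplicate.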

Assay [19] is described as follows: qHTS assay to identify small molecule agonists of the hypoxia (HIF-1) signaling pathway - cell viability counter screen (AID 1224844; calls by dose curve; also: nearly all actives have a fitted effect of over 50% in size). The method in brief: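 Luminescent ATP content (CellTiter-Glo, 30 min, room temperature) served as the viability measure in HRE-bla ME-180 cells exposed to compounds for 17 hrs in low-serum medium (0.5% dialyzed FBS).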

Nuclear receptor subfamily 1 group I member 3 (Homo sapiens), sequence (Q14994 whole entry, looked up): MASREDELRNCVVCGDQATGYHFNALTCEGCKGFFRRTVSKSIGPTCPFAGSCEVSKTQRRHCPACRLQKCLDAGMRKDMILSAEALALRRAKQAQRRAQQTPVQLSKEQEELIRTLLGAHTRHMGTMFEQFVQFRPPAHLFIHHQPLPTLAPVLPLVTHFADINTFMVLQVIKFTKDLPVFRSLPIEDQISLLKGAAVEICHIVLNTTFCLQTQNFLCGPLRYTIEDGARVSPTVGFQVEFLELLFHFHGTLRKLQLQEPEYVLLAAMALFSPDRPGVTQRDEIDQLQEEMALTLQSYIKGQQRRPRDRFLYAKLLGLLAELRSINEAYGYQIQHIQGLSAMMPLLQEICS
Thyrotropin receptor (Homo sapiens), sequence (P16473 whole entry, looked up): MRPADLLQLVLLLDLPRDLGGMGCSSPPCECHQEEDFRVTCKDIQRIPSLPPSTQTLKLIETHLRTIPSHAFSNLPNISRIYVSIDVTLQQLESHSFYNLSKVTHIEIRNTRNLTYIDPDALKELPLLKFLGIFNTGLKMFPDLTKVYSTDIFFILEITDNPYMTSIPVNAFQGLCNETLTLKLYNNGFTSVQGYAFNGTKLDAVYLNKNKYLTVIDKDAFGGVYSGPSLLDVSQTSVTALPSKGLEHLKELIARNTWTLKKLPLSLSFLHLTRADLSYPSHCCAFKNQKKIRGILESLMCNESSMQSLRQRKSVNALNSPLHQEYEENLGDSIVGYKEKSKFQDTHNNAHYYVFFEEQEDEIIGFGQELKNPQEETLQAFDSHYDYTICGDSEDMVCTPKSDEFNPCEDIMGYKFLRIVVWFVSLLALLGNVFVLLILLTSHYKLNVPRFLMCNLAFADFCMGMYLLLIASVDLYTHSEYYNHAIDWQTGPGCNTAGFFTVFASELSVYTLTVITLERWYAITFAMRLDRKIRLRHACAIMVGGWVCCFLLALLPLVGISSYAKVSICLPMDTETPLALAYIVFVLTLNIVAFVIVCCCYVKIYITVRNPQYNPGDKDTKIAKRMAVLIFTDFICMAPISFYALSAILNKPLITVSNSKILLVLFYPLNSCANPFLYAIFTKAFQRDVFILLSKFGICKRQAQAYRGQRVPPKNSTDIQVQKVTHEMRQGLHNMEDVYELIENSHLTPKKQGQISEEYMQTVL

Regarding `O=C(O)CCCCCCCCCCCBr`, the Potency entry in assay [1], in assay [3], in [4], in assay [5], in assay [6] and in assay [7] was “inactive” in each case. For the same compound, the Potency result in assay [8], in assay [9], in [10], in assay [12], in [13] and in assay [14] was “inactive” in each case. In addition, the Potency result in assay [15], in assay [16] and in [17] was “inactive” each time. In addition, the Potency in assay [2] is 56.6 µM (active). In addition, in assay [11], the compound was classed as inactive.

With `Cc1ccccc1S`, the Potency entry in assay [1], in [2], in assay [3], in [4], in [5] and in assay [6] was “inactive” each time. For the same compound, the Potency entry in assay [7], in assay [18], in [19], in [10], in assay [12] and in assay [14] was “inactive” in each case. Moreover, the Potency entry in assay [15], in [16] and in [17] was “inactive” each time. Besides, the call in [11] was inactive.

`Nc1cccc2c1CN(C1CCC(=O)NC1=O)C2=O` (centres undefined): the Potency result in assay [1], in [2], in assay [3], in [4], in [5] and in [6] was “inactive” each time. Further, the Potency result in [7], in [18], in assay [19], in [10], in assay [12] and in assay [14] was “inactive” each time. For the same compound, the Potency result in assay [15] and in assay [16] was “inactive” in each case. Also, the result in assay [11] was inactive.

Regarding `Nc1ncnc2c1ncn2[C@H]1CC[C@@H](CO)O1`, the Potency entry in assay [1], in assay [2], in [3], in assay [4], in assay [5] and in assay [6] was “inactive” each time. For the same compound, the Potency result in assay [7], in assay [18], in assay [19], in assay [14], in [15] and in assay [16] was “inactive” each time. Further, the Potency result in assay [17] was “inactive”. Moreover, the result in [11] was inactive.

Turning to `CN(C)CCN1C(=O)c2ccccc2N(C)c2ccccc21`, the Potency result in assay [1], in [2], in assay [3], in [4], in assay [5] and in [7] was “inactive” in each case. The Potency result in [18], in assay [19], in [10], in [14], in assay [15] and in assay [16] was “inactive” throughout. Besides, in [17], the Potency result is “inactive”. Further, the Potency in assay [6] was 26.6 µM (active). Also, the outcome in [11] was inactive.

Consider `C=CC(C)(CCC=C(C)C)OC(=O)CC(C)C` (centres undefined), for which the Potency entry in [1], in [2], in assay [3], in assay [4], in assay [5] and in assay [6] was “inactive” throughout. Further, the Potency result in [7], in assay [18], in assay [19], in assay [10], in assay [12] and in assay [14] was “inactive” each time. Moreover, the Potency result in assay [15], in assay [16] and in [17] was “inactive” in each case. Moreover, the outcome in [11] was inactive.

Consider `CCCC(=O)C(=O)O`, for which the Potency entry in assay [1], in assay [2], in assay [3], in [4], in assay [5] and in [6] was “inactive” in each case. The Potency entry in assay [7], in assay [19], in [10], in assay [12], in [14] and in [15] was “inactive” throughout. For the same compound, the Potency entry in [16] and in [17] was “inactive” each time. The outcome in assay [11] was inactive.

In the case of `Cc1ccc(CO)cc1`, the Potency result in [1], in [2], in [3], in assay [4], in assay [5] and in assay [6] was “inactive” throughout. The Potency entry in assay [7], in [18], in assay [19], in assay [10], in assay [12] and in assay [14] was “inactive” throughout. Also, the Potency result in [15], in assay [16] and in assay [17] was “inactive” each time. Besides, in assay [11], the call was inactive.
